CD40 NFkB inh: CD40 pathway inhibition in BL2 cells; inhibition, % at 10 µM; AID 1053188; BL2 NF-kB luciferase reporter, CD40L-induced, 4 h; actives 0.94% (n = 83,000);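 active = mean inhibition of at least 50% with a set share of replicates also reaching that level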;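 note: 0% = neutral control wells and 100% = IKK inhibitor VII at 50 µM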
The depositor's hits bear a star; [ ] = dose if it differs, or a comment. Only a selection was taken, and hits are over-represented in it overall.

SMILES | CD40 NFkB inh
COc1ccc(NC(=O)Nc2ccc3c(c2)C(=O)N([C@@H](C)CO)C[C@@H](C)[C@@H](CN(C)Cc2ccc(C(F)(F)F)cc2)OCCCC[C@@H](C)O3)cc1 | 1
CCOc1ncccc1C(=O)OC(C)C(=O)Nc1ccc(Cl)cn1 (stereo not given) | 68*
O=C1C(=C(c2ccccc2)N2CCOCC2)Cc2ccccc21 | 89*
Cc1ccc2cc(NC(=O)C3(C)CCN3C(C)C)ccc2n1 (stereo not given) | 0
CC1(C)C2CCC1(C)C(OCC[N+](C)(C)CC(=O)OC1CCCCC1)C2 (stereo not given) | 57*
O=C(NCCc1ccccc1)C(=O)NCC1CCCN1S(=O)(=O)c1cccs1 (stereo not given) | 0
N#C[C@@H]1[C@@H](c2ccccc2C2=CCCCC2)[C@H](CO)N1S(=O)(=O)c1ccccc1 | 6[25 µM]
O=C(CN1C(=O)NC(c2ccccc2)(c2ccccc2)C1=O)Nc1cccnc1Cl | 6
C/C=C/c1ccc(C2[C@@H]3CN(S(=O)(=O)c4cn(C)cn4)C[C@H]2N3)cc1 (stereo not given in full) | 9[25 µM]
N#C[C@H]1[C@@H](c2ccc(C#Cc3ccccc3F)cc2)[C@@H](CO)N1C(=O)C1CCCC1 | 15
CO[C@H]1CN(C)C(=O)c2cc(NC(=O)C3CC3)ccc2OC[C@H](C)N(CC2CCCC2)C[C@H]1C | -4
O=C(C1CCOCC1)N1C[C@@H]2[C@H](c3ccccc31)[C@H](CO)N2C(=O)Cc1ccccn1 | 4[25 µM]
CN1CCN(C(=O)C[C@H]2C[C@@H]3c4cc(NS(C)(=O)=O)ccc4O[C@@H]3[C@H](CO)O2)CC1 | 8[25 µM]
COc1cccc(-c2cccc(-c3nc(C(=O)O)cc4c3[C@H](CCO)N(S(=O)C(C)(C)C)C4)c2)c1 (stereo not given in full) | -3[25 µM]
O=C(CN1CCN(Cc2ccccc2Cl)C1=O)NC1CCCCCCC1 | 11
COC(=O)/C=C/S(=O)(=O)c1ccc(NC(C)=O)cc1 | 106*
C[C@@H]1CN([C@@H](C)CO)C(=O)c2cc(NC(=O)Nc3ccc(C(F)(F)F)cc3)ccc2O[C@@H](C)CCCCO[C@@H]1CN(C)CC1CCCCC1 | 12[25 µM]
Cc1nc2cc(CO)ccc2n1C | 2
COC(=O)CNC(=O)COc1ccccc1 | 20
CCc1cnc(N2[C@H](C#N)[C@H](c3ccc(C#CC(C)C)cc3)[C@@H]2CO)s1 | 21[25 µM]
CNc1ccc(C(=O)c2ccccc2C(=O)O)cc1[N+](=O)[O-] | 1
CN1C(=O)c2cc(NC(=O)C3CCC3)ccc2OC[C@@H]2O[C@@H](CC(=O)NCCc3ccncc3)CC[C@@H]21 | -4
COc1ccc(OCc2cccc(C(=O)NN)c2)cc1 | 25*
O=C(CN1C(=O)c2ccccc2S1(=O)=O)Nc1ncc(Cl)cc1Cl | 56*
COCC(=O)NC[C@@H]1[C@@H](c2ccc(C3=CCCC3)cc2)[C@H](CO)N1C(=O)C1CC1 | -12[25 µM]
SMILES | CD40 NFkB inh
c1ccc(N2CCN(c3nc(NCc4ccco4)c4ccccc4n3)CC2)cc1 | 29
CC(C)NC(=O)N1[C@H](CO)[C@H](c2ccc(C#CC3CCCCC3)cc2)[C@@H]1C#N | 12
Cc1cc(C(=O)COc2cccnc2[N+](=O)[O-])c(C)n1Cc1ccco1 | -20
N#C[C@H]1[C@H](c2ccc(C#Cc3ccccc3F)cc2)[C@@H](CO)N1C(=O)C1CC1 | 50*[25 µM]
Oc1ccc(Cc2ccccc2)c2cccnc12 | 83*
COc1cc2c(cc1OC)CN(C(=O)CCNS(=O)(=O)c1ccccc1F)CC2 | 5
O=C(c1ccccn1)N1CC2(C1)[C@@H](c1ccccc1)[C@@H](CO)N2Cc1ccc(F)cc1 | -7[25 µM]
O=C(NCc1ccccn1)c1cc(-c2ccccc2)on1 | -24
CCCNC(=O)N1[C@H](CO)[C@@H](c2ccccc2)C12CN(CCC(F)(F)F)C2 | -6[25 µM]
CC1CNCCN1S(=O)(=O)c1cccc2cnccc12 (stereo not given) | 32*
CC(=NNc1ccc2ccccc2n1)c1ccccc1O | 96*
CC(=O)Nc1ccc2c(c1)Cc1ccc(Cl)cc1-2 | -51
C[C@@H]1CN([C@@H](C)CO)C(=O)c2c(c3ccccc3n2C)-c2ccccc2CO[C@H]1CN(C)C(=O)Nc1cccc(C(F)(F)F)c1 | 70*[25 µM]
CCN(CC)S(=O)(=O)c1cccc(C(=O)N/N=C2\CC(=O)CC(C)(C)C2)c1 | 8
O=C(Nc1cccc2ncccc12)c1cc2ccccc2o1 | -10
CCCNC(=O)N1[C@H](C#N)[C@@H](c2ccc(-c3ccc(C(=O)N(C)C)cc3)cc2)[C@@H]1CO | -26[25 µM]
COc1ccc(C(=O)CCN2CCc3cc(OC)c(OC)cc3C2)cc1 | 50*
C[C@@H]1CCCCO[C@@H](CN(C)CC2CCCCC2)[C@@H](C)CN([C@H](C)CO)C(=O)c2cc(NC(=O)Nc3ccc(C(F)(F)F)cc3)ccc2O1 | 5[25 µM]
C[C@@H]1CN([C@@H](C)CO)C(=O)CCCn2nncc2CO[C@@H]1CN(C)Cc1ccc2cccnc2c1 | 2[25 µM]
CC(=O)N1[C@@H]2Cn3c(cccc3=O)[C@H]1[C@@H](C(=O)NCc1ccc(F)cc1)[C@@H]2CO | 0[25 µM]
COc1ccc(-c2cnc3c(c2)C(=O)N([C@H](C)CO)C[C@@H](C)[C@@H](CN(C)C(=O)Nc2c(C)noc2C)O3)cc1 | 65*[25 µM]
Cc1noc(C)c1S(=O)(=O)Nc1ccc2c(c1)C(=O)N([C@H](C)CO)C[C@H](C)[C@H](CN(C)C(=O)Nc1cccc3ccccc13)OCCCC[C@@H](C)O2 | -10[25 µM]
Cc1noc(C)c1NC(=O)N[C@H]1CC[C@@H](CCNC(=O)C2CCCCC2)O[C@@H]1CO | -6
O=C(Nc1ccccn1)c1ccc2nc(-c3ccccc3)c(-c3ccccc3)nc2c1 | -3
COc1cc(OC)c(OC)cc1/C=C/c1ccnc2ccccc12 | -1
SMILES | CD40 NFkB inh
O=C(C[C@@H]1CC[C@H]2[C@@H](COC[C@H](O)CN2Cc2cc(F)ccc2F)O1)NCc1ccc(Oc2ccccc2)cc1 | 36[25 µM]
CC=Cc1ccc2n(c1=O)C[C@@H]1[C@@H](CO)[C@H](C(=O)NCc3ccccc3)[C@H]2N1S(C)(=O)=O (mixture of isomers) | -1[25 µM]
Cc1ccc(S(=O)(=O)c2ccc([N+](=O)[O-])o2)cc1 | 109*
Cc1nnc(NC(=O)c2ccc(N3CCCC3=O)cc2)s1 | -39
COc1ccc2c3c(n(C)c2c1)[C@H](CO)N(C(=O)C1CCC1)CC31CCN(CC2CCCC2)CC1 | 4[25 µM]
CCOC(=O)c1nn(-c2ccc(F)cc2)c(=O)cc1OCC(=O)Nc1ccc(F)c(F)c1 | 26
CCCNC(=O)N1[C@H](CO)[C@H](c2ccccc2)[C@H]1CNC(=O)C1CCCC1 | 0
COc1ccc(S(=O)(=O)N(C)C[C@H]2OCc3ccccc3-c3ccccc3C(=O)N([C@H](C)CO)C[C@H]2C)cc1 | -3
COc1ccc2oc(C(=O)OCC(=O)N(C)C3CCCCC3)c(C)c2c1 | -9
CCN(c1ccc(OC)cc1)S(=O)(=O)c1csc(C(=O)N2CCCC2)c1 | 2
C[C@@H]1CN([C@@H](C)CO)C(=O)c2c(c3ccccc3n2C)-c2ccccc2CO[C@@H]1CN(C)S(=O)(=O)c1ccc(C(F)(F)F)cc1 | 5
CCCNC(=O)N1[C@H](CO)[C@H](c2ccc(C3=CCCC3)cc2)[C@@H]1CN(C)C(C)=O | -7[25 µM]
c1ccc(-n2c(SCc3cccc4ccccc34)nnc2-c2ccccn2)cc1 | 12
O=S(=O)(c1ccc(F)cc1)N1CC[C@@H]2[C@H](CO)Nc3ccc(C#CC4CC4)cc3[C@@H]21 | 1
COc1ccccc1-c1ccc([C@@H]2[C@@H](CO)N(C(=O)C3CCOCC3)[C@H]2C#N)cc1 | -6[25 µM]
CCNC(=O)COC(=O)c1ccc(-c2nc3ccccc3s2)s1 | -56
C/C=C/c1ccc([C@H]2[C@@H](CO)N3C(=O)CN(S(=O)(=O)c4ccccc4)C[C@H]23)cc1 | 14[25 µM]
Cc1nc2cc(NCc3ccccc3O)ccc2n1Cc1ccccc1 | -44

Screening results (PubChem)
